Experiments:
[1] = biological target: T1, Aspartate--tRNA(Asp/Asn) ligase (Mycobacterium tuberculosis (strain ATCC 25618 / H37Rv)) (UniProt P9WFW3); assay: Assay for Asp RNA synthetase-1 from Mycobacterium tuberculosis; type: functional; design: scale not given: direction of the effect not stated beside the values; conditions: 30 µM; further: in the data most compounds retested in dose-response had high values
T1 sequence (whole entry): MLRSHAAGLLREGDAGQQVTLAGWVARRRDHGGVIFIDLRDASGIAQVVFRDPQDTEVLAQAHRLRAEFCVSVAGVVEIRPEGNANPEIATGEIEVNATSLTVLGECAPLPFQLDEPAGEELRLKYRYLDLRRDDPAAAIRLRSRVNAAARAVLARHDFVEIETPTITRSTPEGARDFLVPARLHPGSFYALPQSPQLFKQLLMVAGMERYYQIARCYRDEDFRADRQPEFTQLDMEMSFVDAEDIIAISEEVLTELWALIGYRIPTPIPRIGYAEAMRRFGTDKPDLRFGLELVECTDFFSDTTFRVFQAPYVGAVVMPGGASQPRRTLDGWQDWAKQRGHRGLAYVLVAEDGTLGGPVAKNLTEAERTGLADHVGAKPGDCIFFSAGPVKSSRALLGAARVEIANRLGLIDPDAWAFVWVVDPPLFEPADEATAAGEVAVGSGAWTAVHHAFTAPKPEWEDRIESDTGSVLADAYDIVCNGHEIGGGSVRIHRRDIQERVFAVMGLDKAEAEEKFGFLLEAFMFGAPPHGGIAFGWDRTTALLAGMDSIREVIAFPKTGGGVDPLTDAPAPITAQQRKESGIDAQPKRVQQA

[2] = biological target: Shiga toxin 2 (Escherichia coli O157:H7) (UniProt P09385+P09386); assay: E. coli 0.157:H7 Shiga Toxin SOP - stx2 screening assay; type: functional; design: scale not given: direction of the effect not stated beside the values; conditions: 30 µM

SMILES | Percent Effect [1] | Percent Effect [2]
Cc1cccc(N2Cc3nc(=O)[nH]n3C2=O)c1 | -3.43% | -54.1%
CC(C)CCC(C)NC(=O)c1ccc(OCC(N)=O)cc1 (stereo not drawn) | 2.49% | -8.96%
Cc1nc(N2CCOCC2)nc2c1CCN(Cc1cccnc1)CC2 | 2.91% | -7%
COc1ccc(CN(C)CC2(O)CCN(C(=O)c3cccn3C)C2)cc1 (stereo not drawn) | 2.04% | -5.84%
